# Compound activity: PubChem BioAssay, National Center for Advancing Translational Sciences (NCATS)
# Rows were chosen to be rich in hits. Some 7.9% of all compounds tested hit in one or more screens of this group.
# HCMV inh: human cytomegalovirus inhibition; HFF cells, HCMV-luciferase reporter, 72 h; active compounds read low; activity change, negative = inhibition, % at 57.5 µM; 410,000 compounds, 4.5% hits; in the data active = activity change below about -60%; inconclusive = no clear call, values can overlap the other calls; inactive = above about -39%
#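 Compounds were evaluated in HFFs infected with an HCMV luciferase reporter virus (MOI 1 PFU/cell). Luciferase in lysates collected 72 h post infection served as the replication measure.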
# Lassa entry inh: blocks Lassa virus binding to or entry into cells | Lassa virus pseudotype entry inhibition, cell reporter | 300,000 compounds, 1.2% hits | Potency, µM (series often up to 37.9 µM), without a hit: at the top dose activity change, negative = inhibition, most hits filed as inhibitors; calls by dose curve; tested in HEK293 cells; also: potency is read from the fitted curve at half-maximal effect; nearly all actives have a fitted effect of over 50% in size
# FMDV inh: antivirals against foot and mouth disease virus; FMDV antiviral cell-based qHTS; Potency, µM (series often up to 57.9 µM), inactives show at the top dose activity change, negative = inhibition, hits mostly inhibitors; 410,000 compounds, 1.2% hits; AID 1159524; calls by dose curve; tested in HEK293T cells; also: read-out not given here; potency is read from the fitted curve at half-maximal effect; nearly all actives have a fitted effect of over 45% in size
# HCV inhibitor: HCV inhibition; Huh7.5.1 HCVcc-Cre infection, luciferase reporter, 44 h; Potency, µM (series often up to 41.8 µM), inactives show at the top dose activity change, negative = inhibition, most hits filed as inhibitors; 340,000 compounds, 3.4% hits; AID 651820; active = well fitted inhibition curve with a large enough effect; inconclusive = small, poorly fitted or top-dose-only effect, or another doubt; inactive = no such curve, though single readings can be large or run the other way; also: potency is read from the fitted curve at half-maximal effect
#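 Infectious HCVcc-Cre (~0.5 moi) was added to cells just after compound, with cells seeded 4 h earlier at 1,000 per well. Luciferase activity after 44 h culture reported infection; substrate was incubated 15 min at room temperature before reading.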
# Marburg entry inh: Marburg virus entry inhibition; AID 540276; 300,000 compounds, 1.8% hits; Marburg virus pseudotyped entry inhibition, cell reporter; Potency, µM (top dose mostly 37.8 µM), inactives show at the highest dose activity change, negative = inhibition, hits mostly inhibitors; calls by dose curve; tested in HEK293 cells; also: potency is read from the fitted curve at half-maximal effect
# * marks the source's active call; other numbers are inactive results; u = inconclusive; x = no result given; ! = not confirmed by another sample; [ ] = dose if it differs, or a comment. % is scaled to controls: 0 for no effect and ±100 for the full control effect.
SMILES,HCMV inh,Lassa entry inh,FMDV inh,HCV inhibitor,Marburg entry inh
O=C(CSc1nc(C2CC2)nc2ccccc12)Nc1ccccc1,-36,-5%[46.1 µM],-20%,u,u
COc1cc(C)c(Br)cc1S(=O)(=O)NCc1cccs1,u,-14%,59%,5%,-1%
Brc1cc2c(cc1/C=N/Nc1nc(N3CCCC3)nc(N3CCOCC3)n1)OCO2,-14,-16%,u,2.8µM*,-40%
CCOC(=O)C1CCCN(C(=O)C2CCCN(S(=O)(=O)c3ccc4c(c3)oc(=O)n4C)C2)C1 (centres undefined),-31,x,-22%,-19%,5%
COc1ccccc1/C=C/C(=O)c1c2c(c(C)[nH]c1=O)CCCC2,-109*,-46%[14.3 µM],u,x,21µM*
CC(C)C[C@@H]1COc2cc(N(C)CCO)ccc2S(=O)(=O)N1,5,x,-8%,x,x
O=C(CNC(=O)c1cc(S(=O)(=O)N2CCCCC2)ccc1N1CCOCC1)Nc1ccc(F)c(F)c1,-5,11%,-5%,21%,5%
CC1Cc2ccccc2N1C(=O)c1ccc(N2CCCC2)c([N+](=O)[O-])c1 (centres undefined),-39,u,u,13µM*,u
N#CCn1c(CCl)nc2ccccc2c1=O,-34,x,7.9µM*,4%,x
CC(=O)/C(C#N)=C1\NC(=O)C(Cc2ccccc2Cl)S1 (centres undefined),-95*,2.3µM*,51%,0%,u
CCOc1ccc(C(=O)Nc2ccccc2N2CCCC2)cc1,-76*,-8%,19%,u,3%
Cc1ccc(S(=O)(=O)N2CCCc3cc(NS(=O)(=O)c4ccccc4)ccc32)cc1,-9,10µM*,1%,x,x
Cc1ccc(-n2c(SCC(=O)Nc3ccc(Cl)cc3)nc(O)cc2=O)cc1,-17,10%[46.1 µM],1%,5%,29%[46.1 µM]
COc1ccc(CN(C)CC(=O)Nc2cccc(S(N)(=O)=O)c2)c(OC)c1OC,-22,x,-21%,13%,x
COC(=O)c1[nH]c(C)c(/C(O)=C2\C(=O)C(=O)N(CCN3CCOCC3)[C@H]2c2cccnc2)c1C,x,x,x,x,4%
CCOc1ccc(OCC)c(NC(=O)CSc2nc3ccccc3c(=O)n2C)c1,-70*,u,u,u,u
CN1C(=O)[C@@H]2C[C@@]3([C@@]45C[C@H]6C(=O)N(C)[C@@H](Cc7ccccc7)C(=O)N6[C@@H]4Nc4ccccc45)c4ccccc4N[C@H]3N2C(=O)[C@@H]1Cc1ccccc1,-68*,x,-12%,u,x
Cc1ccc2c(c1N)C(=O)c1ccccc1C2=O,191,x,18%,-19%,x
O=C(NC(c1ccc(Cl)cc1)c1cccnc1)C1CCN(CCOc2ccc(Cl)cc2Cl)CC1 (centres undefined),1,x,-14%,x,x
Cc1ccc(/C=C/C(=O)c2c(C)cc(C)[nH]c2=O)cc1,-98*,u,u,u,23µM*
CN1CCN(c2ccc(-c3nc(-c4ccccc4)no3)cc2[N+](=O)[O-])CC1,-99*,u,0%,x,-3%[46.1 µM]
CC1(C(=O)Nc2ccc3ccccc3c2)CCc2nc3ccccc3n21 (centres undefined),22,x,x,x,x
CN(C)C(CNc1ncnc2sccc12)c1cccs1 (centres undefined),3,x,-5%,11%,x
COc1ccc2nc(S(=O)Cc3ncc(C)c(OC)c3C)[nH]c2c1 (centres undefined),66,-28%,-21%,2.2µM*!,-1%
O=C(c1ccoc1)N1CCN(c2cc(-c3cccc(F)c3)nc3cc(-c4cccc(Cl)c4)nn23)CC1,-82*,x,u,x,x
SMILES,HCMV inh,Lassa entry inh,FMDV inh,HCV inhibitor,Marburg entry inh
NC(=O)c1c(NC(=O)COC(=O)c2ccc(O)c(Cl)c2)sc2c1CCCC2,11,17%[46.1 µM],5%,-13%,u
CN1CCC(N2CCN(C3CN(C4CCCC4)S(=O)(=O)C3)CC2)CC1 (centres undefined),-3,3%[46.1 µM],-11%,x,x
CCc1ccc(-n2nc(C)c3c(C)cc(=O)n(CC(=O)Nc4cc(C)ccc4C)c32)cc1,29,3%[46.1 µM],4%,x,x
COc1cccc(CNc2ncnc3cc(Cl)ccc23)c1,u,6%,u,11µM*,u
CC1CCc2c(C(=O)Nc3cccc(-c4nn[nH]n4)c3)csc2C1 (centres undefined),5,x,20%,-2%,x
C/C(=N\Nc1ccc(F)cc1F)c1ccc(Br)s1,-70*,5%[46.1 µM],6%,u,1%[46.1 µM]
COc1cc(/C=N/NC(=O)c2ccncc2)ccc1Oc1ccc([N+](=O)[O-])cn1,u,-7%[46.1 µM],0%,2%,-9%[46.1 µM]
O=CNc1ccc2c3c(cccc13)-c1ccccc1-2,34,-3%,53%,2.8µM*,14%
Cc1nc(C)n(CC(=O)NCC2Cc3cc(-c4cccc(OC(F)(F)F)c4)ccc3O2)n1 (centres undefined),x,x,-21%,x,x
O=C1N(c2ccccc2)CCN1c1ccccc1,57,x,0%,5%,x
CCN(CC)CCNC(=O)c1cc2cc(Br)ccc2s1,4,-53%,-6%,13µM*,u
C=CCn1cc(CN2CCC(C(=O)Nc3cccc(-c4cccc(F)c4)c3)CC2)c(C)n1,-20,-1%,u,u,u
Cc1cc(N2CCN(C(=O)c3ccco3)CC2)n2nc(-c3cccc(Cl)c3)cc2n1,-101*,26µM*,u,10µM*,16µM*
COc1ccc2sc(-c3ccc(SC)cc3)c(-c3ccc(O)cc3)c2c1,-7,x,-25%,13µM*,x
CCC(=O)CC(NC(=O)OC)c1ccc(F)cc1 (centres undefined),x,x,x,x,6%[14.2 µM]
Cc1ccc(NC(=O)CNc2cccc(S(=O)(=O)N3CCCC3)c2)cc1F,-18,-11%,-5%,u,u
C[C@@H]1C[C@H]2CC(=O)N3[C@H](CC(=O)N2[C@H]1c1ccccc1)C[C@@H](C)[C@@H]3c1ccccc1,x,x,x,x,15%[14.2 µM]
Cn1nc(-c2ccccc2F)c2cc(C(=O)NCc3cccc(Cl)c3)sc21,-32,u,-22%,x,u
COCCn1c(-c2ccccc2)c(C)n2c3c(=O)n(C)c(=O)n(C)c3nc12,-34,-27%[46.1 µM],3.2µM*,x,u
FC(F)(F)c1cccc(-c2nnc(-c3ccccc3)c(N3CCOCC3)n2)c1,-33,-6%,0%,10µM*,-26%
CCn1c(=O)c2cc(C(=O)N(C)c3ccccc3F)sc2c2ccccc21,u,-4%[46.1 µM],-26%,1µM*,-1%[46.1 µM]
Cc1ccc(S(=O)(=O)N2CCCCC2)cc1NC(=O)COC(=O)c1cccn1C,0,x,-26%,13µM*,x
O=C(CC1c2cc(F)ccc2C=C(c2ccsc2)N1c1ccc(C#CCCO)cc1)c1ccco1 (centres undefined),-33,x,-16%,x,x
COc1ccc(C(=O)/C=C/c2ccc(OC)c(O)c2)c(F)c1,u,-27%,0%,14µM*,u
COc1ccc(S(=O)(=O)N2CCCCC2)cc1NC(=O)CN(C)C1CCCCC1,-38,u,16%,11µM*,u
CCCN1CCN(CCNC(=O)Nc2cc(OC)cc(OC)c2)CC1,11,u,-14%,x,-1%[46.1 µM]
